Data on six substances can be found in article PMC11062913.

In experiment [1] the target is Histone H3.2 (UniProt P84233). Description: cross-link between two proteins; cross-linking mass spectrometry.
Experiment [2] addresses Histone H2A type 1 (UniProt P06897). The experiment can be described thus: cross-linking mass spectrometry.
In experiment [3] the target is Histone H3.2 (UniProt P84233). The experiment can be described thus: cross-linking mass spectrometry.
The target in another experiment is Histone H4 (UniProt P62799). Description: cross-linking mass spectrometry.
The target of experiment [4] is Transcription elongation factor A protein 1 (UniProt P23193). Description: cross-link between two proteins; cross-linking mass spectrometry.
Experiment [5] concerns the target DNA-directed RNA polymerase II subunit RPB7 (UniProt P62487). The description is as above.
Experiment [6] addresses Histone H2A type 1 (UniProt P06897). The experiment is described as above.
For the next experiment, the target named is Histone H2B 1.1 (UniProt P02281). The description is as above.
Experiment [7] has as its target Transcription elongation factor SPT4 (UniProt P63272). Description: cross-link between two proteins; cross-linking mass spectrometry; two-hybrid or complementation screen.

Histone H4, P62799: in the experiment with Histone H3.2 [1], the “listed as a hit” value was “yes”.
As to “DNA-directed RNA polymerase II subunit RPB7, P62487”, in the experiment with Histone H3.2 [1], the “listed as a hit” value is listed as “yes”.
For “Transcription elongation factor A protein 1, P23193”, in the experiment with Histone H3.2 [1], the “listed as a hit” value is given as “yes”.
Histone H2B 1.1, P02281: the “listed as a hit” value with Histone H2A type 1 [2], with Histone H3.2 [3] and with Histone H4 was “yes” each time.
In the case of Histone H2A type 1, P06897, the “listed as a hit” value (with Histone H3.2 [3]; in the experiment with Histone H4; in experiment [4]) was “yes” throughout.
“Transcription elongation factor SPT5, O00267”: the “listed as a hit” value (in [5]; with Histone H2A type 1 [6]; with Histone H2B 1.1; in the experiment with Histone H3.2 [1]; in experiment [7]) was “yes” in each case.
